Data taken from PubChem BioAssay AID2534 (National Center for Advancing Translational Sciences (NCATS), 2010).
Inconclusive results are not listed. The source made the active and inactive calls. The call rests on the fitted dose curve; in most records, active means well fitted curve in the direction sought with a large enough effect; inconclusive means small, poorly fitted or top-dose-only effect, or effect the other way, or another doubt; inactive means no such curve, though single readings can be large or run the other way.

What follows are compounds tested against Pyruvate kinase PKLR (Homo sapiens) (UniProt P30613) (assay: Secondary Concentration-Response Assay for Activators of Human Reticulocyte Pyruvate Kinase: for Probe SAR). Conditions: purified hPK-R, ATP production, Kinase-Glo luminescence; series mostly up to 57.5 µM; activity change, negative = inhibition: at the top concentration.
Sequence of Pyruvate kinase PKLR (Homo sapiens) (P30613 whole entry, looked up): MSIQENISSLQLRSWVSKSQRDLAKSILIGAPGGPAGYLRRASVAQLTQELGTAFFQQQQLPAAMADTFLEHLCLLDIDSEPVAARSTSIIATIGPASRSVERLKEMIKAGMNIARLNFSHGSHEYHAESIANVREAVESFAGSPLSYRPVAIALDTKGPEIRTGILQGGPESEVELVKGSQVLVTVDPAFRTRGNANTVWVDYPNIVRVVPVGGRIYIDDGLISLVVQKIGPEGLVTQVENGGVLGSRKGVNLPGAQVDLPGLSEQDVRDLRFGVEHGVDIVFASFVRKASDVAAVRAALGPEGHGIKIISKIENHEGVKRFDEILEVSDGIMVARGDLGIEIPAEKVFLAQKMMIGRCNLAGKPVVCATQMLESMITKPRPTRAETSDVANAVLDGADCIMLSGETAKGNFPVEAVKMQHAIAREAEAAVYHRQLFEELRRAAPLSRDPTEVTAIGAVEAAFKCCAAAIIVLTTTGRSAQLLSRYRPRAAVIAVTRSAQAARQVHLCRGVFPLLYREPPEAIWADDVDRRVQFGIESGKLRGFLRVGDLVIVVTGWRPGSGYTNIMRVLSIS
Source text: NIH Chemical Genomics Center [NCGC]
Wael M. Rabeh, Lyudmila Nedyalkova and Hee-Wan Park [Structural Genomics Consortium, 100 College St. Toronto, Ontario, Canada]
Human pyruvate kinase reticulocyte (hPK-R) enzyme was supplied as a highly purified (>95% pure) preparation from Structural Genomics Consortium in Toronto (Ontario, Canada) and assayed for its ability to generate ATP from ADP using phosphoenolpyruvate (PEP) as a substrate. ATP generation was detected in a coupled reaction by luciferase-mediated luminescence, an ATP-dependent process. Pyruvate kinase substrates, PEP and ADP, were present in the assay at Km and approximately 10-fold below Km respectively. The enzyme was assayed at an intermediate level of activity to screen for both inhibitors and activators.
NCGC Assay Protocol Summary for R-isoform
Three uL of substrate mix (at r.t.) in assay buffer (50 mM Imidazole pH7.2, 50 mM KCl, 7 mM MgCl2, 0.01% Tween 20, 0.05% BSA) was dispensed into white solid bottom 1,536 well microtiter plates so that the final concentrations of substrates in the assay were 0.1 mM ADP and 0.5 mM PEP. 23 nL of compound were delivered by a pin tool and 1 uL of enzyme mix (final concentration of 0.1 nM) in assay buffer (4 degree Celsius) was added. Plates were incubated at room temperature for 1 hour. Two uL of detection mix (Kinase-Glo, Promega; at 4 degree Celsius protected from light) was added and luminescence read by a ViewLux (Perkin Elmer) at 1 second exposure/plate. Data were normalized to the uninhibited (row 31). Additionally, a no enzyme and 5-fold enzyme control was dispensed in row 32, split equally between the two conditions.

Activity change, negative = inhibition, inactive:
O=C1CCc2cc(S(=O)(=O)Nc3ccc4ncccc4c3)ccc2N1 6.24%, O=C1c2ccccc2C(=O)N1Cc1ccncc1 9.02%, COc1cccc(Cn2ncc3c4sc(S(C)=O)cc4n(C)c3c2=O)c1 (stereo not given) 11.7%, N#Cc1ccc(NS(=O)(=O)c2ccc3c(c2)CCC(=O)N3)cc1 0.584%, Cc1cc(N2C(=O)c3ccccc3C2=O)n[nH]1 -9.57%, O=C1CCc2cc(S(=O)(=O)Nc3ccc(F)cc3)ccc2N1 0.814%, O=C1CCc2cc(S(=O)(=O)Nc3cccc(Oc4ccccc4)c3)ccc2N1 1.08%, O=C1c2ccccc2C(=O)N1c1cccc2cccnc12 5.04%, O=C1CCc2cc(S(=O)(=O)Nc3ccc4c(c3)OCCO4)ccc2N1 12.4%, O=C1CCc2cc(S(=O)(=O)Nc3cccc4ccccc34)ccc2N1 -2.68%, O=C1NS(=O)(=O)c2ccccc21 -1.36%, Cc1ccc(NS(=O)(=O)c2ccc3c(c2)n(C)c(=O)n3C)cc1C 12.9%, O=C1CCc2cc(S(=O)(=O)Nc3ccccc3F)ccc2N1 -5.2%, Cc1c(Cl)cccc1NS(=O)(=O)c1cc2c(cc1F)NC(=O)CC2 -6.02%, Nc1cccc(S(=O)(=O)N2CCCN(S(=O)(=O)c3ccc4c(c3)OCCO4)CC2)c1 20.9%, O=C1CCc2cc(S(=O)(=O)Nc3ccc4ccccc4c3)ccc2N1 3.45%, O=C1CCc2cc(S(=O)(=O)Nc3cccc(Br)c3)ccc2N1 -3.86%, Cc1ccc(NS(=O)(=O)c2cc3c(cc2F)NC(=O)CC3)cc1Cl 0.0219%, COc1cc(N2C(=O)c3ccccc3C2=O)c2ncccc2c1 9.59%, O=C1CCc2cc(S(=O)(=O)Nc3ccc(F)c(Cl)c3)ccc2N1 -3.48%, Cc1ccc(NS(=O)(=O)c2ccc3c(c2)CCC(=O)N3)cc1C 0.345%, Cc1ccc(NS(=O)(=O)c2ccc3c(c2)CCC(=O)N3)cc1F 1.93%, N#Cc1cccc(NS(=O)(=O)c2ccc3c(c2)CCC(=O)N3)c1 4.74%, O=C1c2ccccc2C(=O)N1c1cccc(Cl)c1 3.13%, Cc1ccc(C)c(SC2=NS(=O)(=O)c3cc(C(=O)NCc4ccccc4)ccc32)c1 -68.1%, O=C1c2ccccc2C(=O)N1c1noc2ccccc12 -7.43%, Cc1ccc(NS(=O)(=O)c2cc3c(cc2Cl)CCC(=O)N3)cc1Cl -0.101%, CN(C)c1cccc(S(=O)(=O)N2CCCN(S(=O)(=O)c3ccc4c(c3)OCCO4)CC2)c1 18.2%, Cc1ccc(Cl)cc1NS(=O)(=O)c1cc2c(cc1F)NC(=O)CC2 -16.4%, O=C1c2ccccc2C(=O)N1c1nccs1 8.19%, O=C1CCc2cc(S(=O)(=O)Nc3ccncc3)ccc2N1 3.56%, O=C1CCc2cc([S+](=O)([O-])Nc3ccc(N[S+](=O)([O-])c4ccc5c(c4)CCC(=O)N5)cc3)ccc2N1 5.29%, CC(C)Nc1cccc(S(=O)(=O)N2CCCN(S(=O)(=O)c3ccc4c(c3)OCCO4)CC2)c1 15.9%, COc1cccc(NS(=O)(=O)c2ccc3c(c2)CCC(=O)N3)c1 11%, O=C1c2ccccc2C(=O)N1c1cccc2ccncc12 11.9%, Cc1c(Cl)cccc1NS(=O)(=O)c1cc2c(cc1Cl)CCC(=O)N2 1.15%, Cc1ccc(C)c(OC2=NS(=O)(=O)c3ccccc32)c1 -0.194%, O=C1CCc2cc(S(=O)(=O)Nc3ccc(-c4ccccc4)cc3)ccc2N1 9.89%, O=C1CCc2cc(S(=O)(=O)Nc3cccc(Cl)c3)ccc2N1 8.82%

outcome, inactive:
Cc1cc2c(s1)c1cnn(Cc3ccccc3F)c(=O)c1n2C
